Bioassay records: PubChem BioAssay, National Center for Advancing Translational Sciences (NCATS)
A selection: hits, their analogues and other compounds. The true share with any hit is near 9%.
HTT cytoprotect: cytoprotection in Huntington HTT-Q103 PC12 cell model; PC12 HTT-Q103 induced, cytoprotection, ATP luminescence, 40 h; Potency, µM (highest dose often 56.4 µM), without a hit: cytoprotection (ATP increase), hits mostly activators; 0.14% of 230,000 active; AID 1471; further: % of control where 0% means no effect; nearly all actives have a fitted effect of over 45% in size
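Quantitative HTS on tebufenozide-induced (100 nM) PC12 cells expressing HTTQ103 exon 1–GFP; compounds tested as a concentration series; survival measured via cellular ATP.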
KinaseGlo FLuc: Kinase-Glo luciferase inhibition (counter-screen). Potency, µM (doses to about 38.3 µM), inactives show at the top dose activity change, negative = inhibition, hits mostly inhibitors. Q27757. Kinase-Glo luciferase, ATP luminescence, 8 min. AID 1379. 0.28% of 200,000 active; further: on the % scale 0 is the no-effect control and ±100 the full control effect; nearly all actives have a fitted effect of over 60% in size
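Inhibition of Kinase-Glo luciferase light generation was assessed at 10 uM ATP in pH 7.2 imidazole buffer, with luminescence measured after eight minutes at ambient temperature.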
HPGD block: blocks human HPGD enzyme activity; P15428; purified HPGD, NADH fluorescence kinetic, PGE2 substrate; Potency, µM, for the others: top-dose activity change, negative = inhibition, most hits filed as inhibitors; 4.3% of 150,000 active; AID 894; active means well fitted inhibition curve with a large enough effect, not every such curve was filed as active; inconclusive means small, poorly fitted or top-dose-only effect, or another doubt; inactive means no such curve, though single readings can be large or run the other way; further: on the % scale 0 is the no-effect control and ±100 the full control effect
Target sequence (P15428 whole entry, looked up): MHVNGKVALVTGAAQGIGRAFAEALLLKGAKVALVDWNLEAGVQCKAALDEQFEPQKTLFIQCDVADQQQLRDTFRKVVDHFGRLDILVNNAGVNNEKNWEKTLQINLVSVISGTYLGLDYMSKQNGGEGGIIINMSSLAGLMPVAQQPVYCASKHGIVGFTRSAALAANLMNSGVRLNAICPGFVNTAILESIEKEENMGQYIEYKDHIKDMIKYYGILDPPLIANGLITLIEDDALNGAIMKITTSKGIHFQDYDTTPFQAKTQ
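20 nM HPGD preincubated 15 min at room temperature with compound in 50 mM Tris-HCl pH 8, 0.01% Tween 20. Started with 1 mM NAD+ and 30 uM prostaglandin E2; NADH fluorescence (360/450 nm) read 5 times over 30-s intervals, last minus first.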
HTT aggregate: mutant huntingtin aggregation inhibition. PC12 HttQ103-GFP aggregates, Acumen cytometry, 40 h. Potency, µM (doses to about 46.1 µM), inactives show at the highest dose activity change, negative = inhibition, actives largely listed as inhibitors. 1.1% of 220,000 active. AID 1688; further: on the % scale 0 is the no-effect control and ±100 the full control effect; nearly all actives have a fitted effect of over 60% in size
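Using laser scanning cytometry, GFP-positive aggregates were counted after lysis of PC12 cells induced with 100 nM tebufenozide to express HTT exon 1 Q103–GFP. Compounds were tested in titration.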
ALDH1A1 block: inhibitors of human aldehyde dehydrogenase 1A1. P00352. Purified ALDH1A1, NADH fluorescence, propionaldehyde substrate. Potency, µM (series often up to 75.3 µM), for the others: top-dose activity, negative = inhibition, usual class: inhibitors. 7.3% of 220,000 active. AID 1030; active means well fitted inhibition curve with a large enough effect, not every such curve was filed as active; inconclusive means small, poorly fitted or top-dose-only effect, or another doubt; inactive means no such curve, though single readings can be large or run the other way;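 further: plate controls were no enzyme wells and a reference inhibitor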
Target sequence (P00352 whole entry, looked up): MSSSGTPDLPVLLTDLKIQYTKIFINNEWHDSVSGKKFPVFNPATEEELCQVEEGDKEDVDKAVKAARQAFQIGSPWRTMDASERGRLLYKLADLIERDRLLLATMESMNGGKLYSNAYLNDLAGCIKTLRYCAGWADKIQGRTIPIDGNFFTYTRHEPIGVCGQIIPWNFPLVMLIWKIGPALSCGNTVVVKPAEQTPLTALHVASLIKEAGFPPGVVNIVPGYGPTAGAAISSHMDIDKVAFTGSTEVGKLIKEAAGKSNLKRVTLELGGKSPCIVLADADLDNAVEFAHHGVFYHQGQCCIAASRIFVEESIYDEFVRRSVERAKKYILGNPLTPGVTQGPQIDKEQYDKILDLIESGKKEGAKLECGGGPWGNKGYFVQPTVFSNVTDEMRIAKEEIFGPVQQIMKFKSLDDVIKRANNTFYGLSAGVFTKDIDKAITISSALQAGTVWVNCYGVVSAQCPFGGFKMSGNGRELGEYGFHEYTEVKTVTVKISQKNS
Lamin A splicing: modulators of lamin A splicing. HeLa LMNA splicing GFP/RFP minigene ratio, 48 h. AID 1487. Potency, µM (highest dose often 46.1 µM), without a hit: top-dose ratio change, negative = inhibition, hits mostly inhibitors. 0.01% of 200,000 active; active means well fitted inhibition curve with a large enough effect in the signal ratio, with a control signal flat, not every such curve was filed as active; inconclusive means small, poorly fitted or top-dose-only effect, or effect the other way, or a change in a side signal; the % refers to the signal ratio; further: on the % scale 0 is the no-effect control and ±100 the full control effect
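S3 HeLa cells stably expressing lamin A-EGFP splicing minigene plus DsRed2, 600 cells/well, 48 h compound exposure at 37C. Laser-scanning cytometry; analysed as GFP (500-530 nm)/RFP (575-640 nm) total intensity ratio; 0.5% DMSO vehicle.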
Numbers without * were called inactive; ? = inconclusive; · = not tested or not shown; ! = a repeat was not active; [ ] = dose if it differs, or a comment. Unless noted, the call rests on the fitted dose curve; in most records, active means well fitted curve in the direction sought with a large enough effect; inconclusive means small, poorly fitted or top-dose-only effect, or another doubt; inactive means no such curve, though single readings can be large; an effect the other way counts as inactive or inconclusive. Potency means the concentration at half of the fitted maximal effect.

SMILES | HTT cytoprotect | KinaseGlo FLuc | HPGD block | HTT aggregate | ALDH1A1 block | Lamin A splicing
Cc1cc(C)cc(N(CC(=O)N2CCN(c3ccccc3)CC2)S(=O)(=O)c2c(C)noc2C)c1 | 11% | 1% | -9% | ? | 11% | 6%
N#CCSc1nnc(Nc2ccccc2)s1 | 4% | -7% | 28µM* | 11% | ? | 0%
NC(=O)C1CCN(C(=O)c2cc3n(n2)C(C(F)(F)F)CC(c2ccco2)N3)CC1 (configuration not stated) | -5% | -1% | -11% | -17% | 12µM* | -6%
CCCCCc1c(C)nc(NCc2ccccc2)[nH]c1=O | -13%[0.074 µM] | -2% | -20% | 32µM* | -3% | ?
C=C1C(=O)O[C@@H]2[C@H]3O[C@]3(C)CC/C=C(\C)CC[C@@H]12 | -166% | · | · | · | 13µM* | ·
O=C(CCCc1nc2ccccc2s1)NCc1ccccc1 | · | 3% | 14µM* | -29% | 10% | 7%
COc1ccc(Cn2nnnc2CN(Cc2cc3ccc(C)cc3[nH]c2=O)C2CCCC2)cc1 | -30% | -4% | -5% | -6%[9.22 µM] | 22µM* | ?
N#Cc1ccc(CSc2nnc(Cc3cccs3)n2Cc2ccco2)cc1 | 0% | -2% | -20% | 18% | 11µM* | -2%
Cc1ccc(O)c(C(CC(=O)N2CCCC2)c2ccccc2)c1 (configuration not stated) | 10% | 2% | 7.1µM* | -3% | -7% | -4%
COc1ccc(C)cc1NC(=O)C1COc2ccccc2O1 (configuration not stated) | 4% | -1% | · | 9% | -10% | 1%[9.22 µM]
O=C(c1ccccc1)c1ccc(OCCCN2CCCC2)cc1 | 0%[0.074 µM] | -1% | -8% | -11% | -14% | 9%
Cc1ccc(NC(=S)N/N=C2\CCCCC2C)cc1 (configuration not stated) | ? | 1% | · | -11% | ? | -2%[46 µM]
CC(NC(=O)COC(=O)Cc1ccsc1)C1CC2CCC1C2 (configuration not stated) | -7% | 4% | 28µM* | 11% | -2% | 7%
COc1cc2c(cc1NC(=O)COC(=O)Cn1cnc3ccccc31)oc1ccccc12 | -23%[10 µM] | 1% | ? | -20% | 11µM* | ?
Cc1ccc(F)cc1NC(=O)CCc1c(C)nn(-c2ccc(N3CCCCC3)nn2)c1C | · | · | · | · | · | 14%[46 µM]
O=C(CN1C(=O)NC2(CCCC2)C1=O)Nc1ccc(S(=O)(=O)N2CCOCC2)cc1 | -15%[10 µM] | 1% | · | 9% | -3% | 0%[46 µM]
CCc1nc2c(sc3nc4c(cc32)COC(C)(C)C4)c(=O)n1CCN(CC)CC | -13% | -1% | · | 18% | 10µM* | ?
Cc1ccc(NC(=O)CSc2nc(NS(=O)(=O)c3ccc(C)cc3)cc(=O)[nH]2)cc1 | 12% | -3% | -2% | -10% | 4% | ?
Cc1cc(C)c2c(=O)[nH]c(SCC(=O)N(C)C)nc2n1 | 30% | -2% | -20% | 6% | -14% | 3%
Cc1ccc(S(=O)(=O)c2ccc(-n3nc(C)cc3N)cc2)cc1 | 6%[10 µM] | 1% | · | -2% | 6% | -8%[46 µM]
COC(=O)C1=C(C(=O)OC)C(c2cc(Cl)ccc2O)c2sc(=O)[nH]c2S1 (configuration not stated) | -9% | 2% | 20µM* | -9% | 32µM* | 5%
N#CC1=C(SCC(=O)NC2CC2)NC(=O)C(C#N)C12CCCCC2 (configuration not stated) | -5% | 0% | -4% | -13% | 13µM* | 9%
O=C(O)c1c(-c2nccc3ccccc23)[nH]c(-c2ccccc2)c1S(=O)(=O)O | 0%[10 µM] | -1%[7.66 µM] | -12% | · | ? | ·
[O-][n+]1onc2c1CCC(=N/O)/C2=N\Nc1ccccc1 | 3%[10 µM] | · | · | 4%[9.22 µM] | 3.5µM* | ·
Cc1c(Cl)cccc1Nc1ccccc1C(=O)O | ? | 1% | 14µM* | 4% | 12% | ?
SMILES | HTT cytoprotect | KinaseGlo FLuc | HPGD block | HTT aggregate | ALDH1A1 block | Lamin A splicing
COc1cc2c(C#N)c(N3CCOCC3)nc(N)c2c(N)n1 | -15%[10 µM] | -26% | ? | ? | ? | -17%
COc1cccc(CN(CC2CCCO2)C(=O)c2cc3ccccc3oc2=O)c1 (configuration not stated) | -3%[10 µM] | -8% | · | 10%[9.22 µM] | 16µM* | -7%[46 µM]
CCN(CC)CCNC(CC(=O)Nc1ccc(Cl)cc1Cl)C(=O)O (configuration not stated) | 6%[1.9 µM] | 1% | 6% | 1% | 7.1µM* | 4%
CCCCN1C(=O)NC(NC(=O)c2ccco2)(C(F)(F)F)C1=O (configuration not stated) | -8% | -2% | -10% | -7% | 0% | 14%
Cc1ccc(C(=O)NNC(=O)C(C)Sc2nc(N)cc(N)n2)cc1 (configuration not stated) | 1% | 1% | -15% | 2% | 16% | 2%
O=C(CSc1n[nH]c(-c2ccccc2)n1)c1ccc(O)c(O)c1 | 23%[10 µM] | -2% | 3.5µM* | -11% | -2% | ?
Cc1[nH]nc2c1C(c1ccc(O)cc1)C1=C(CC(C)(C)CC1=O)N2 (configuration not stated) | 5% | -3% | · | 0% | ? | ·
C=CCN1C(=O)/C(=C2\SC(N3CCOCC3)=NC2=O)c2cc(Br)ccc21 | -11%[0.074 µM] | -5% | -15% | 15% | 3.5µM* | -13%
O=C(Nc1nc2ccsc2c(=O)s1)c1ccc(F)cc1 | -17%[10 µM] | · | · | -12%[9.22 µM] | · | ·
Cc1ccc(-c2nnn(CC(=O)Nc3ccccc3-c3ccccc3)n2)c(-n2cnnn2)c1 | -25% | 1% | -8% | -7%[9.22 µM] | 25µM* | -3%
Cc1c(/C=N/Nc2ccc([N+](=O)[O-])cn2)c2ccccc2n1Cc1ccccc1 | 22%[10 µM] | · | · | 4%[9.22 µM] | · | ·
O=Cc1ccc(O)c2ncccc12 | -44%[10 µM] | · | · | -36%[9.22 µM] | · | ·
CN(C(Cc1ccc(OS(=O)(=O)c2cccc3cnccc23)cc1)C(=O)N1CCN(c2ccccc2)CC1)S(=O)(=O)c1cccc2cnccc12 (configuration not stated) | -45% | · | · | · | 14µM*! | ·
C=CCc1cc(C(=O)N2CCCCC2)ccc1O | 10%[1.9 µM] | -2% | 4µM* | 22µM* | ? | ?
COc1ccc(-c2nnc3n(CCc4ccccc4)c(=O)c4ccccc4n23)cc1OC | -23%[10 µM] | · | · | 3% | 1.8µM* | -17%
Cc1cc(C)c2cc(C#N)c(NCCCNC(=O)CCC(=O)O)nc2c1 | -14%[10 µM] | 1% | ? | 2% | ? | 7%
Cc1cc(C(=O)CN2CCCCC2)c(C)n1-c1ccc(F)cc1 | 17%[10 µM] | 0% | ? | 6% | -6% | -1%
